# Measured values reported in article PMC11024108.
# Experiments:
# [1] = target: Large ribosomal subunit protein eL24 (UniProt P83731); experiment: cross-link between two proteins; cross-linking mass spectrometry
# [2] = target: Large ribosomal subunit protein uL1 (UniProt P62906); experiment: as above
# [3] = target: Actin, alpha cardiac muscle 1 (UniProt P68033); experiment: as above
# Coronin-2B = target: T1, Coronin-2B (UniProt Q8BH44); experiment: as above
# T1 sequence: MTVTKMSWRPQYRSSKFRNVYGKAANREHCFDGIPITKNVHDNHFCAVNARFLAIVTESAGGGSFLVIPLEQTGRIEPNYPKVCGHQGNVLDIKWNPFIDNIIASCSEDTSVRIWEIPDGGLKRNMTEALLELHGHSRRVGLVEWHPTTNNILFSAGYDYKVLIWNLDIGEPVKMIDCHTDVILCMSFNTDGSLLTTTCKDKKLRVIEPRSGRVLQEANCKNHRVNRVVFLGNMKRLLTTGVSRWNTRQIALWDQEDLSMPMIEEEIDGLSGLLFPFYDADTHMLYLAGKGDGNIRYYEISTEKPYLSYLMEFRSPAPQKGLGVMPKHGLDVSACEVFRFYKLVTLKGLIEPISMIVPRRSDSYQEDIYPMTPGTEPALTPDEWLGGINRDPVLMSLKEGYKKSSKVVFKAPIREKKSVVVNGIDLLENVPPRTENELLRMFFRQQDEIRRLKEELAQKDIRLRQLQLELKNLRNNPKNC
# Myosin-10 = Myosin-10 (UniProt Q61879); experiment: as above
# [4] = target: T2, Phosphatase and actin regulator 1 (UniProt Q2M3X8); experiment: as above
# T2 sequence: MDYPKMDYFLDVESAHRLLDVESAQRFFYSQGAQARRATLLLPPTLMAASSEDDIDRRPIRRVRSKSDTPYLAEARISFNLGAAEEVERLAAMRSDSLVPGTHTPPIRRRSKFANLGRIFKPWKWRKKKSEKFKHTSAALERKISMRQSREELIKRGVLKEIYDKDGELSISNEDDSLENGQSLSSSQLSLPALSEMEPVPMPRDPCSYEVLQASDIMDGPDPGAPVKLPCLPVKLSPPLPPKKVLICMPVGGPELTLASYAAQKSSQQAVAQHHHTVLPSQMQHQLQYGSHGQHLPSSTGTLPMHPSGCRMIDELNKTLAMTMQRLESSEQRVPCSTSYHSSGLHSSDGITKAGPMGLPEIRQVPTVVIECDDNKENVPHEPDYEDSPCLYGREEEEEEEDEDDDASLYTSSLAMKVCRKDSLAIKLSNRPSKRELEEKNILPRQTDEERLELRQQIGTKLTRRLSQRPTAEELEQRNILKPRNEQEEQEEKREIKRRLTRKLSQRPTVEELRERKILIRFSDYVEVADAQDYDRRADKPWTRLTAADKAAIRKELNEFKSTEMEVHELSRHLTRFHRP
# Synaptopodin = target: T3, Synaptopodin (UniProt Q8CC35); experiment: as above
# T3 sequence: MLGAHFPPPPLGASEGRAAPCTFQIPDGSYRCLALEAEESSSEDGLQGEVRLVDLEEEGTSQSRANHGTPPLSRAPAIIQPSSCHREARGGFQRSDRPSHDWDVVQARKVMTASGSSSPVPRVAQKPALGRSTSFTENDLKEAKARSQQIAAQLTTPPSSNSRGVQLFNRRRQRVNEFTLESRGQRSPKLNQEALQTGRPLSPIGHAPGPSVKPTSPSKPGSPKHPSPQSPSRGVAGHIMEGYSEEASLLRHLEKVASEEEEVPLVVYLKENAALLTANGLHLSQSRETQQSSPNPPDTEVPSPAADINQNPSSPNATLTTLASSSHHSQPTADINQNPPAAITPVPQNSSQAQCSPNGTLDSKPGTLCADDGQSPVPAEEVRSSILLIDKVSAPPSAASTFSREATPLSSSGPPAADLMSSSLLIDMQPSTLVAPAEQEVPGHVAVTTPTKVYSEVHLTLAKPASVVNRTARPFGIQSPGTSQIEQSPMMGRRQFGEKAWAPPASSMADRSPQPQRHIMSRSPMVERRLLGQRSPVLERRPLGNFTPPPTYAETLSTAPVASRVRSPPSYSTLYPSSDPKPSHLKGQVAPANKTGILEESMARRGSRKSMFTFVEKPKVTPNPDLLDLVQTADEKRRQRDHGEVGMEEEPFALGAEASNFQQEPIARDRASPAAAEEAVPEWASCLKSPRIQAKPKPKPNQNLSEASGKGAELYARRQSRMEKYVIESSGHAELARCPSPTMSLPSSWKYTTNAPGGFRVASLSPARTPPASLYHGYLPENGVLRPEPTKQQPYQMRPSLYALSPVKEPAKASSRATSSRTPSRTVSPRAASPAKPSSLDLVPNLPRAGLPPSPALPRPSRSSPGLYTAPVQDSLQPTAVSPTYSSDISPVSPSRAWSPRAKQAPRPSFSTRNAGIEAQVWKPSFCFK
# Tropomodulin-2 = target: T4, Tropomodulin-2 (UniProt Q9JKK7); experiment: as above
# T4 sequence: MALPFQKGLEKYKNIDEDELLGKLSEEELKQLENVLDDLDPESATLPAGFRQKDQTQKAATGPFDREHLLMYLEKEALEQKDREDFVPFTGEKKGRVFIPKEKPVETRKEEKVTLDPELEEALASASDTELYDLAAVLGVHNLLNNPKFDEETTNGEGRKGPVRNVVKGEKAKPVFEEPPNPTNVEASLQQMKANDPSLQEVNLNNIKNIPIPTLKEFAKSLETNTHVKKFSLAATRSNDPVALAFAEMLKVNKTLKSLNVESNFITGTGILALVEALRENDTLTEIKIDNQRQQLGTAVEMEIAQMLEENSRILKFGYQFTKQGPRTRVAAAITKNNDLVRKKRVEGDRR
# Twinfilin-1 = Twinfilin-1 (UniProt Q91YR1); experiment: as above
# Twinfilin-2 = target: T5, Twinfilin-2 (UniProt Q9Z0P5); experiment: as above
# T5 sequence: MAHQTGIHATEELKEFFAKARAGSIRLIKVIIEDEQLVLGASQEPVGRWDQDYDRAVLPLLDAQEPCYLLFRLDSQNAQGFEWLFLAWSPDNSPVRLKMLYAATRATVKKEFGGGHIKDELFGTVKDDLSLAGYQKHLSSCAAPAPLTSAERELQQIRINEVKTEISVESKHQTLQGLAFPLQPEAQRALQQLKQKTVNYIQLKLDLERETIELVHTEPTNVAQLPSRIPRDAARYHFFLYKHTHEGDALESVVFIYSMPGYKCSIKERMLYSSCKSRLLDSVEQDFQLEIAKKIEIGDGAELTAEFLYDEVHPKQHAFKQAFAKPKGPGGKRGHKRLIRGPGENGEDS
# Unconventional myosin-Va = Unconventional myosin-Va (UniProt Q99104); experiment: as above
# Beta-synuclein = Beta-synuclein (UniProt Q91ZZ3); experiment: as above
# Histone H1.2 = Histone H1.2 (UniProt P16403); experiment: as above
# Sequence of Histone H1.2 (P16403 whole entry): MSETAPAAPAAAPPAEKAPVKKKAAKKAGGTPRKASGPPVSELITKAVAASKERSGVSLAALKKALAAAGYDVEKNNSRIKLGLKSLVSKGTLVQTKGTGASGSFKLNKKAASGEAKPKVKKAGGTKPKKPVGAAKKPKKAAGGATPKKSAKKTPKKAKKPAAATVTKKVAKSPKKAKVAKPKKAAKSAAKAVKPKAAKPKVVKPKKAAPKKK
# [5] = target: Large ribosomal subunit protein eL20 (UniProt Q02543); experiment: as above
# [6] = target: T6, Serine/arginine-rich splicing factor 7 (UniProt Q16629); experiment: as above
# T6 sequence: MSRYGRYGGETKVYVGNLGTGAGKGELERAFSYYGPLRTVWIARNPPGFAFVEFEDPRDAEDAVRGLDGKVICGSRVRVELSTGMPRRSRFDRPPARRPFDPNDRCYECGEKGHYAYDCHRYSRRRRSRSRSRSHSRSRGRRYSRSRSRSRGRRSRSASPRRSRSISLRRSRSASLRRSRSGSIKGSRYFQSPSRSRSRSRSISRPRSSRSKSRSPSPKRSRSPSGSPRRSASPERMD
# [7] = target: Small ribosomal subunit protein eS8 (UniProt P62241); experiment: as above
# [8] = target: AP-2 complex subunit beta (UniProt P63010); experiment: as above
# Sequence of AP-2 complex subunit beta (UniProt P63010) (P63010 whole entry, one chain of several): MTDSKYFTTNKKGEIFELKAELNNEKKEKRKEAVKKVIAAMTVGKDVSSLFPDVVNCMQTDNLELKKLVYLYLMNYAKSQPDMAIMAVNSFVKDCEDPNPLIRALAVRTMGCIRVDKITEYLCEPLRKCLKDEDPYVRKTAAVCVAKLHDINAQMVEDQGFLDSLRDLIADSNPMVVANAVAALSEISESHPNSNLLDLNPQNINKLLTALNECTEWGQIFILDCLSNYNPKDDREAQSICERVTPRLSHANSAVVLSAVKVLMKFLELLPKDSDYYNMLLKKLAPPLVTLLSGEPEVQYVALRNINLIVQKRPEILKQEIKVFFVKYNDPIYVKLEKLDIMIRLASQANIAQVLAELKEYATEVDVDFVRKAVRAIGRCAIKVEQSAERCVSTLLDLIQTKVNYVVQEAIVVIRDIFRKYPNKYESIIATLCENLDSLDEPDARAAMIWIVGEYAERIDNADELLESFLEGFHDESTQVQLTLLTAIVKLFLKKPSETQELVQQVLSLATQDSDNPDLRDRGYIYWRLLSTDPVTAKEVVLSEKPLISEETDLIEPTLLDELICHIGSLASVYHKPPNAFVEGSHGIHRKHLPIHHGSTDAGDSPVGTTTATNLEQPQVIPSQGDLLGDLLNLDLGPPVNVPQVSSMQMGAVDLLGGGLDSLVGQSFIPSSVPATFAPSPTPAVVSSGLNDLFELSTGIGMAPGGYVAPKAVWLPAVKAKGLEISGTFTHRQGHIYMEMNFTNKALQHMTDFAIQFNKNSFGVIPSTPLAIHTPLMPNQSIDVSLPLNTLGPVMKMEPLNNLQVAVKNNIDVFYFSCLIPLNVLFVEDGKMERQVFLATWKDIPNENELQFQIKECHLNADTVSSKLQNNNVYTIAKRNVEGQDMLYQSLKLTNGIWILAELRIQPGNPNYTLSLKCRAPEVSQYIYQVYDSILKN
# [9] = target: AP-1 complex subunit beta-1 (UniProt Q10567); experiment: cross-link between two proteins; co-fractionation; cross-linking mass spectrometry
# Sequence of AP-1 complex subunit beta-1 (Q10567 whole entry, one chain of several): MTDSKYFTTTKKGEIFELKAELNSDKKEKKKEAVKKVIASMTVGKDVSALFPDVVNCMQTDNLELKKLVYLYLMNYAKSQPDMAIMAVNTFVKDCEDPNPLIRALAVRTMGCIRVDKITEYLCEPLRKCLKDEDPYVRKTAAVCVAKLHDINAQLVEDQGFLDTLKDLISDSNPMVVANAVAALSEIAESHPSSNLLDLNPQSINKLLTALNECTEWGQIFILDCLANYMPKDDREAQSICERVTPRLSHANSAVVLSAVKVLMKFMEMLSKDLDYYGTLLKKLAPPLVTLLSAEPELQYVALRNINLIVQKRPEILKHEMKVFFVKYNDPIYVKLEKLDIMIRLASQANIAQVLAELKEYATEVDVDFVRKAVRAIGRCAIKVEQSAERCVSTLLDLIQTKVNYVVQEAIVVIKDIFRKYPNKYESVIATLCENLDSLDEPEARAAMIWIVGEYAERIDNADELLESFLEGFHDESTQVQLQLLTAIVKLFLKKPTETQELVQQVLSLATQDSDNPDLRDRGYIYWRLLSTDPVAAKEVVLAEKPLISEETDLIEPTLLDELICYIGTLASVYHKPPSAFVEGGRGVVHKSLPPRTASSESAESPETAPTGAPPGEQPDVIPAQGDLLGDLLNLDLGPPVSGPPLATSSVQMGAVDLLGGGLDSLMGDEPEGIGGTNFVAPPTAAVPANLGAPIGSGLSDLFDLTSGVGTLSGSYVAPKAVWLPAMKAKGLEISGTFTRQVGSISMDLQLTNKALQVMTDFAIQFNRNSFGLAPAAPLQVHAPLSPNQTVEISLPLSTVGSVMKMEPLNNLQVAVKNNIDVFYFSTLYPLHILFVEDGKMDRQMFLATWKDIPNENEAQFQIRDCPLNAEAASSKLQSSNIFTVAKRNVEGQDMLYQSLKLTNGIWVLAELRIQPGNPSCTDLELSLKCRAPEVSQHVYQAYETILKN
# Histone H2B type 1-L = Histone H2B type 1-L (UniProt Q99880); experiment: cross-link between two proteins; cross-linking mass spectrometry
# Histone H2B type 1-M = Histone H2B type 1-M (UniProt Q99879); experiment: as above
# [10] = target: Actin-related protein 2/3 complex subunit 5 (UniProt Q9CPW4); experiment: as above
# [11] = target: Actin-related protein 2/3 complex subunit 5-like protein (UniProt Q9D898); experiment: as above
# [12] = target: L-lactate dehydrogenase B chain (UniProt P16125); experiment: as above
# [13] = target: Actin-related protein 2/3 complex subunit 2 (UniProt Q9CVB6); experiment: as above
# [14] = target: Large ribosomal subunit protein eL34 (UniProt Q9D1R9); experiment: as above
# Histone H2A type 1-J = Histone H2A type 1-J (UniProt Q99878); experiment: as above
# [15] = target: Large ribosomal subunit protein eL24 (UniProt Q8BP67); experiment: as above
# [16] = target: AP-2 complex subunit beta (UniProt Q9DBG3); experiment: as above
# Sequence of AP-2 complex subunit beta (UniProt Q9DBG3) (Q9DBG3 whole entry, one chain of several): as the sequence (P63010 whole entry, one chain of several) above, with A612T counted along it
# [17] = target: Large ribosomal subunit protein mL53 (UniProt Q96EL3); experiment: as above
# Sequence of AP-2 complex subunit sigma, P53680 (P53680 whole entry, one chain of several): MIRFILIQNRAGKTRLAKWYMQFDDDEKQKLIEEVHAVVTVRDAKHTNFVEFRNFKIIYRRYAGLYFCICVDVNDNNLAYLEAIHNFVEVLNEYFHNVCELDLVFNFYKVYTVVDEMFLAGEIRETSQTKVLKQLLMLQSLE
# Sequence of AP-2 complex subunit sigma, P62743 (P62743 whole entry, one chain of several): as the sequence (P53680 whole entry, one chain of several) above
substance,measurement,setting,value
"Large ribosomal subunit protein uL3, P39023",listed as a hit,[1],yes
"Small ribosomal subunit protein eS1, P61247",listed as a hit,[2],yes
"Actin, cytoplasmic 1, P60710",listed as a hit,[3],yes
same,listed as a hit,Coronin-2B,yes
same,listed as a hit,Myosin-10,yes
same,listed as a hit,[4],yes
same,listed as a hit,Synaptopodin,yes
same,listed as a hit,Tropomodulin-2,yes
same,listed as a hit,Twinfilin-1,yes
same,listed as a hit,Twinfilin-2,yes
same,listed as a hit,Unconventional myosin-Va,yes
"Alpha-synuclein, O55042",listed as a hit,Beta-synuclein,yes
"Histone H1.4, P10412",listed as a hit,Histone H1.2,yes
same,listed as a hit,[5],yes
same,listed as a hit,[6],yes
same,listed as a hit,[7],yes
"AP-2 complex subunit sigma, P53680",listed as a hit,[8],yes
same,listed as a hit,[9],yes
"Histone H2A type 1-J, Q99878",listed as a hit,Histone H2B type 1-L,yes
same,listed as a hit,Histone H2B type 1-M,yes
"Actin-related protein 2/3 complex subunit 4, P59999",listed as a hit,[10],yes
same,listed as a hit,[11],yes
"L-lactate dehydrogenase A chain, P06151",listed as a hit,[12],yes
"Actin-related protein 3B, Q641P0",listed as a hit,[13],yes
"Large ribosomal subunit protein eL8, P12970",listed as a hit,[14],yes
"Actin-related protein 3, Q99JY9",listed as a hit,[13],yes
"Histone H2B type 1-C/E/F/G/I, P62807",listed as a hit,Histone H2B type 1-L,yes
same,listed as a hit,Histone H2B type 1-M,yes
"Large ribosomal subunit protein uL14, P62829",listed as a hit,Histone H2A type 1-J,yes
"Small ribosomal subunit protein eS6, P62754",listed as a hit,[15],yes
"AP-2 complex subunit sigma, P62743",listed as a hit,[16],yes
"Large ribosomal subunit protein uL10m, Q7Z7H8",listed as a hit,[17],yes
"Histone H3.2, Q71DI3",listed as a hit,Histone H2B type 1-L,yes
same,listed as a hit,Histone H2B type 1-M,yes
"Histone H2A type 1-C, Q93077",listed as a hit,Histone H2A type 1-J,yes
